Records with an inconclusive call do not appear. Values without a mark were called inactive. The source made the active and inactive calls. Calls follow the shape of the dose curve; as a rule, active = well fitted cell-killing curve with a large enough effect in the repeat runs; inconclusive = weak or mixed curves, or effect the other way; inactive = flat fitted curve, though single readings scatter.
assay: cAMP Responsive Elements (CRE) small molecule antagonists, cell-based qHTS assay: qHTS cell viability counter screen (AID 2060913); details: CRE-bla HEK293T viability, CellTiter-Glo luminescence, 5 h; series mostly up to 92.4 µM; viability change, negative = cytotoxic: at the top concentration; also: nearly all actives have a fitted effect of over 40% in size
Outline: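 Steps: cells plated and held 18 hrs at 37 C/5% CO2; compounds and NKH477 (0.25 uM final) added; 3 hrs incubation; reporter substrate read; CellTiter-Glo added to measure cytotoxicity by luminescence.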
% is scaled to controls: 0 for no effect and ±100 for the full control effect; potency is read from the fitted curve at half-maximal effect.

Compound | Potency | viability change, negative = cytotoxic
COc1ccccc1O | inactive | –
CC(=O)N1CCN(c2ccc(O)cc2)CC1 | – | 4.15% [at 42.5 µM]
C=C[Si](OCCOC)(OCCOC)OCCOC | inactive | –
Nc1c2ccccc2nc2ccccc12 | inactive | –
CCC(CC)Nc1ccc(C)c(C)c1 | – | 8.94%
Cc1cccc(NC(=S)N(C)C)c1 | – | -1.36%
CCC(=O)OCCc1ccccc1 | – | -6.32%
O=C(c1ccccc1O)c1ccccc1O | – | -1.94%
CC(C)CCCC(C)(C)O | – | -6.23%
O=C(/C=C/c1ccc(O)c(O)c1)O[C@@H](C(=O)O)[C@@H](OC(=O)/C=C/c1ccc(O)c(O)c1)C(=O)O | – | 3.4%
O=C=NCCCCCCN=C=O | inactive | –
Cc1c(Cl)cccc1Cl | – | 6.98%
O=C(O)Cc1ccc2c(c1)C(=O)c1ccccc1CO2 | – | 0% [at 42.5 µM]
CCOC(=O)c1cc(=O)c2c(OCC(COc3cccc4oc(C(=O)OCC)cc(=O)c34)OC(=O)[C@@H](N)CCCCN)cccc2o1 | – | 3.08% [at 42.5 µM]
CC[C@@H](CO)NCCN[C@@H](CC)CO | – | -0.674% [at 42.5 µM]
C=CC(C)(CCC=C(C)C)OC(C)=O (stereo not given) | inactive | –
CC1=CCC2C(C1)C2(C)C (stereo not given) | – | 6.87%
OCC(O)c1ccccc1 (stereo not given) | – | -3.2%
CC(=O)NC(=O)c1ccccc1O | – | 2.01% [at 42.5 µM]
Nc1nc(N)nc(-c2cc(Cl)ccc2Cl)n1 | – | -2.34% [at 42.5 µM]

Compound | Potency | viability change, negative = cytotoxic
O=C(C1CCCCC1)N1CC(=O)N2CCCc3ccccc3C2C1 (stereo not given) | – | -2.51% [at 42.5 µM]
CC(C)O.CC(C)O.CCOC(=O)/C=C(\C)O.CCOC(=O)/C=C(\C)O.[Ti] | – | 7.89%
CC(C)(C)C1(CCc2ccc(Cl)cc2)CO1 (stereo not given) | – | 6.04%
CC(C)c1cccc(C(C)C)c1N1C(=O)c2ccc(O)cc2C1=O | 61.1 µM (active) | –
CCOC(=O)O[C@H](C)OC(=O)c1ccc2c(c1)cc(C(=O)NC1CCN(C(C)C)CC1)n2Cc1cc(-c2ccc(Cl)s2)on1 | 57.1 µM (active) | –
CCCCCCOC(=O)CC | – | 0.721%
CC/C=C\C/C=C\C/C=C\CCCCCCCC(=O)OC | – | 21.6%
NCC(=O)CCC(=O)O | – | -7.33% [at 42.5 µM]
c1ccc(-c2ccc(C(c3ccccc3)n3ccnc3)cc2)cc1 (stereo not given) | – | -5.27% [at 42.5 µM]
CCN(O)CC | – | 4.85%
C=C(C)C(=O)OCCOC(=O)C(=C)C | inactive | –
COc1ccc2cc3[n+](cc2c1OC)CCc1cc2c(cc1-3)OCO2 | inactive | –
O=C(O)Cc1cccc(-c2cc(CCCCCCc3ccc(O[C@H]4O[C@H](CO)[C@@H](O)[C@H](O)[C@@H]4O)c(-c4cccc(CC(=O)O)c4)c3)ccc2O[C@H]2O[C@H](CO)[C@@H](O)[C@H](O)[C@@H]2O)c1 | – | 1.99% [at 0.349 µM]
CN1CCN(C2=Nc3cc(F)ccc3Cc3ccccc32)CC1 | – | 1.38% [at 42.5 µM]
CCCN(CCC)C(=O)C(CCC(=O)OCCCN1CCN(CCOC(=O)Cc2c(C)n(C(=O)c3ccc(Cl)cc3)c3ccc(OC)cc23)CC1)NC(=O)c1ccccc1 (stereo not given) | – | -1.78% [at 42.5 µM]
O=C(O)CCCCCCCC(=O)O | inactive | –
CC(C)CC(=O)N[C@H](C(=O)N[C@H](C(=O)N[C@@H](CC(C)C)[C@@H](O)CC(=O)N[C@@H](C)C(=O)N[C@@H](CC(C)C)[C@@H](O)CC(=O)O)C(C)C)C(C)C | – | -5.3% [at 42.5 µM]
CCC(C)(C)c1ccc(CC(C)CN2C[C@@H](C)O[C@@H](C)C2)cc1 (stereo not given in full) | – | 1.32% [at 42.5 µM]
CC(C)OC(=O)c1cc(C(=O)OC(C)C)cc([N+](=O)[O-])c1 | – | -1.06%
O=C(/C=C/c1ccccc1)OC/C=C/c1ccccc1 | – | -2.52%

— PubChem BioAssay (Tox21)
